{"source": "PubChem BioAssay AID1159580", "about": "(chemical genetic matrix, 2015)", "experiment": "chemical genetic growth profiling, strain panel (AID 1159580);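 also: tested at 20 µM; growth read once vehicle control cultures reached saturation at 30 °C; 1 = growth at the plate median or of vehicle wells; lower values mean less growth of the strain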", "settings": "S. cerevisiae deletion strains, growth OD", "note": "Values joined by “and” are separate entries in the source; they are usually repeats but may differ in a detail not shown here. Equal values may be shown once. Among all 5,500 compounds or so, about 2,000 (36%) were called active. Not shown: some 18% with an inconclusive outcome. The list shows a part of the results. Values without a mark were called inactive. Rule as the data show it: active = normalized growth mostly below about 0.91 (no sharp cut-off); inconclusive = no clear call, values can overlap the other calls; inactive = mostly above about 0.92.", "data": [{"smiles": "O=c1c(O)cc([C@H]2Oc3cc(O)cc(O)c3C[C@H]2O)cc2c([C@H]3Oc4cc(O)cc(O)c4C[C@H]3O)cc(O)c(O)c12", "values": [{"measurement": "normalized growth", "setting": "locus YAL013W, strain DEP1, active compounds read low", "value": 1.01}, {"measurement": "normalized growth", "setting": "locus YAL021C, strain ccr4, active compounds read low", "value": 1.01}, {"measurement": "normalized growth", "setting": "locus YAL026C, strain drs2, active compounds read low", "value": 1.04}, {"measurement": "normalized growth", "setting": "locus YAL030W, strain snc1, active compounds read low", "value": 1.04}, {"measurement": "normalized growth", "setting": "locus YBL061C, strain skt5, active compounds read low", "value": 1.03}, {"measurement": "normalized growth", "setting": "locus YBR009C, strain hhf1, active compounds read low", "value": 1.04}, {"measurement": "normalized growth", "setting": "locus YBR021W, strain FUR4, active compounds read low", "value": 1.01}, {"measurement": "normalized growth", "setting": "locus YBR023C, strain chs3, active compounds read low", "value": 1.02}, {"measurement": "normalized growth", "setting": "locus YBR171W, strain sec66, active compounds read low", "value": 1.06}, {"measurement": "normalized growth", "setting": "locus YBR229C, strain ROT2, active compounds read low", "value": 0.998}, {"measurement": "normalized growth", "setting": "locus YBR231C, strain swc5, active compounds read low", "value": 1.02}, {"measurement": "normalized growth", "setting": "locus YBR279W, strain paf1, active compounds read low", "value": 1.02}, {"measurement": "normalized growth", "setting": "locus YCL011C, strain gbp2, active compounds read low", "value": 1.04}, {"measurement": "normalized growth", "setting": "locus YCL016C, strain dcc1, active compounds read low", "value": 1.02}, {"measurement": "normalized growth", "setting": "locus YCL029C, strain bik1, active compounds read low", "value": 0.998}, {"measurement": "normalized growth", "setting": "locus YCL069W, strain vba3, active compounds read low", "value": 1.03}, {"measurement": "normalized growth", "setting": "locus YCR088W, strain abp1, active compounds read low", "value": 1.04}, {"measurement": "normalized growth", "setting": "locus YDL005C, strain med2, active compounds read low", "value": 1.05}, {"measurement": "normalized growth", "setting": "locus YDL035C, strain GPR1, active compounds read low", "value": 1.03}, {"measurement": "normalized growth", "setting": "locus YDL040C, strain nat1, active compounds read low", "value": 1.04}, {"measurement": "normalized growth", "setting": "locus YDL074C, strain BRE1, active compounds read low", "value": 1.04}, {"measurement": "normalized growth", "setting": "locus YDL101C, strain DUN1, active compounds read low", "value": 1.02}, {"measurement": "normalized growth", "setting": "locus YDL185W, strain tfp1, active compounds read low", "value": 1.01}, {"measurement": "normalized growth", "setting": "locus YDL192W, strain arf1, active compounds read low", "value": 1}, {"measurement": "normalized growth", "setting": "locus YDR001C, strain nth1, active compounds read low", "value": 1.03}, {"measurement": "normalized growth", "setting": "locus YDR069C, strain doa4, active compounds read low", "value": 0.995}, {"measurement": "normalized growth", "setting": "locus YDR101C, strain arx1, active compounds read low", "value": 1.02}, {"measurement": "normalized growth", "setting": "locus YDR137W, strain rgp1, active compounds read low", "value": 1.03}, {"measurement": "normalized growth", "setting": "locus YDR159W, strain sac3, active compounds read low", "value": 1.1}, {"measurement": "normalized growth", "setting": "locus YDR162C, strain NBP2, active compounds read low", "value": 1.03}, {"measurement": "normalized growth", "setting": "locus YDR195W, strain ref2", "value": 1.04}, {"measurement": "normalized growth", "setting": "locus YDR297W, strain sur2, active compounds read low", "value": 1.02}, {"measurement": "normalized growth", "setting": "locus YDR318W, strain mcm21, active compounds read low", "value": 1.02}, {"measurement": "normalized growth", "setting": "locus YDR334W, strain swr1, active compounds read low", "value": 1.03}, {"measurement": "normalized growth", "setting": "locus YDR335W, strain msn5, active compounds read low", "value": 1.02}, {"measurement": "normalized growth", "setting": "locus YDR388W, active compounds read low", "value": 0.995}, {"measurement": "normalized growth", "setting": "locus YDR392W, strain spt3, active compounds read low", "value": 1.03}, {"measurement": "normalized growth", "setting": "locus YDR502C, strain sam2, active compounds read low", "value": 1.03}, {"measurement": "normalized growth", "setting": "locus YEL003W, strain gim4, active compounds read low", "value": 1.03}, {"measurement": "normalized growth", "setting": "locus YEL037C, strain rad23, active compounds read low", "value": 1.02}, {"measurement": "normalized growth", "setting": "locus YEL061C, strain CIN8 (second series), active compounds read low", "value": 1.04}, {"measurement": "normalized growth", "setting": "locus YEL061C, strain CIN8, active compounds read low", "value": 1.01}, {"measurement": "normalized growth", "setting": "locus YER015W, strain faa2, active compounds read low", "value": 1.01}, {"measurement": "normalized growth", "setting": "locus YER016W, strain bim1, active compounds read low", "value": 1.04}, {"measurement": "normalized growth", "setting": "locus YER110C, active compounds read low", "value": 1.03}, {"measurement": "normalized growth", "setting": "locus YER111C, strain swi4, active compounds read low", "value": 1.01}, {"measurement": "normalized growth", "setting": "locus YER155C, strain BEM2 (second series), active compounds read low", "value": 1.08}, {"measurement": "normalized growth", "setting": "locus YER155C, strain BEM2, active compounds read low", "value": 1.05}, {"measurement": "normalized growth", "setting": "locus YER167W, strain BCK2, active compounds read low", "value": 1.02}, {"measurement": "normalized growth", "setting": "locus YFR010W, strain ubp6, active compounds read low", "value": 1.03}, {"measurement": "normalized growth", "setting": "locus YGL078C, strain dbp3, active compounds read low", "value": 1.01}, {"measurement": "normalized growth", "setting": "locus YGL086W, strain mad1, active compounds read low", "value": 1.02}, {"measurement": "normalized growth", "setting": "locus YGL167C, strain pmr1, active compounds read low", "value": 1.03}, {"measurement": "normalized growth", "setting": "locus YGL173C, strain kem1, active compounds read low", "value": 1.03}, {"measurement": "normalized growth", "setting": "locus YGL227W, strain vid30, active compounds read low", "value": 1.05}, {"measurement": "normalized growth", "setting": "locus YGL240W, strain doc1, active compounds read low", "value": 1.06}, {"measurement": "normalized growth", "setting": "locus YGL248W, strain PDE1, active compounds read low", "value": 0.998}, {"measurement": "normalized growth", "setting": "locus YGL253W, strain hxk2, active compounds read low", "value": 1.05}, {"measurement": "normalized growth", "setting": "locus YGR135W, strain pre9, active compounds read low", "value": 1.01}, {"measurement": "normalized growth", "setting": "locus YGR252W, strain gcn5, active compounds read low", "value": 1.01}, {"measurement": "normalized growth", "setting": "locus YHR013C, strain ard1, active compounds read low", "value": 1.05}, {"measurement": "normalized growth", "setting": "locus YHR027C, strain rpn1, active compounds read low", "value": 1.02}, {"measurement": "normalized growth", "setting": "locus YHR030C, strain SLT2, active compounds read low", "value": 0.985}, {"measurement": "normalized growth", "setting": "locus YHR079C, strain IRE1 (second series), active compounds read low", "value": 1.02}, {"measurement": "normalized growth", "setting": "locus YHR079C, strain IRE1, active compounds read low", "value": 0.999}, {"measurement": "normalized growth", "setting": "locus YHR094C, strain hxt1, active compounds read low", "value": 1.02}, {"measurement": "normalized growth", "setting": "locus YHR129C, strain ARP1, active compounds read low", "value": 1.01}, {"measurement": "normalized growth", "setting": "locus YHR142W, strain chs7, active compounds read low", "value": 1.05}, {"measurement": "normalized growth", "setting": "locus YHR200W, strain rpn10, active compounds read low", "value": 0.994}, {"measurement": "normalized growth", "setting": "locus YIL066C, strain RNR3, active compounds read low", "value": 1.02}, {"measurement": "normalized growth", "setting": "locus YIL073C, strain SPO22, active compounds read low", "value": 1.1}, {"measurement": "normalized growth", "setting": "locus YIL125W, strain kgd1, active compounds read low", "value": 1.02}, {"measurement": "normalized growth", "setting": "locus YIR030C, strain dcg1, active compounds read low", "value": 1.01}, {"measurement": "normalized growth", "setting": "locus YJL092W, strain hpr5, active compounds read low", "value": 1.03}, {"measurement": "normalized growth", "setting": "locus YJL095W, strain BCK1 (second series), active compounds read low", "value": 1.02}, {"measurement": "normalized growth", "setting": "locus YJL095W, strain BCK1, active compounds read low", "value": "0.995 and 1.01"}, {"measurement": "normalized growth", "setting": "locus YJL115W, strain asf1, active compounds read low", "value": 1.05}, {"measurement": "normalized growth", "setting": "locus YJL129C, strain trk1, active compounds read low", "value": "1.14 [resistant] (active)"}, {"measurement": "normalized growth", "setting": "locus YJL134W, strain LCB3, active compounds read low", "value": 1.02}, {"measurement": "normalized growth", "setting": "locus YJL154C, strain vps35, active compounds read low", "value": 1.04}, {"measurement": "normalized growth", "setting": "locus YJL164C, strain tpk1, active compounds read low", "value": 1.01}, {"measurement": "normalized growth", "setting": "locus YJL166W, strain qcr8, active compounds read low", "value": 1.05}, {"measurement": "normalized growth", "setting": "locus YJL168C, strain set2, active compounds read low", "value": 1.02}, {"measurement": "normalized growth", "setting": "locus YJL187C, strain SWE1 (second series), active compounds read low", "value": 0.997}, {"measurement": "normalized growth", "setting": "locus YJR043C, strain POL32, active compounds read low", "value": 1.03}]}]}
